Pol kappa inh-1: blocks human DNA polymerase kappa activity. Q9UBT6. purified Pol kappa, fluorescent DNA synthesis assay, 10 min. Potency, µM (series often up to 107 µM), for the others: at the top dose activity, negative = inhibition, hits mostly inhibitors. actives 0.53% (n = 400,000). AID 588579; note: potency is the fitted concentration of half-maximal effect; % is set by controls: 0 for no effect and ±100 for the full control effect
Target sequence (Q9UBT6 whole entry, looked up): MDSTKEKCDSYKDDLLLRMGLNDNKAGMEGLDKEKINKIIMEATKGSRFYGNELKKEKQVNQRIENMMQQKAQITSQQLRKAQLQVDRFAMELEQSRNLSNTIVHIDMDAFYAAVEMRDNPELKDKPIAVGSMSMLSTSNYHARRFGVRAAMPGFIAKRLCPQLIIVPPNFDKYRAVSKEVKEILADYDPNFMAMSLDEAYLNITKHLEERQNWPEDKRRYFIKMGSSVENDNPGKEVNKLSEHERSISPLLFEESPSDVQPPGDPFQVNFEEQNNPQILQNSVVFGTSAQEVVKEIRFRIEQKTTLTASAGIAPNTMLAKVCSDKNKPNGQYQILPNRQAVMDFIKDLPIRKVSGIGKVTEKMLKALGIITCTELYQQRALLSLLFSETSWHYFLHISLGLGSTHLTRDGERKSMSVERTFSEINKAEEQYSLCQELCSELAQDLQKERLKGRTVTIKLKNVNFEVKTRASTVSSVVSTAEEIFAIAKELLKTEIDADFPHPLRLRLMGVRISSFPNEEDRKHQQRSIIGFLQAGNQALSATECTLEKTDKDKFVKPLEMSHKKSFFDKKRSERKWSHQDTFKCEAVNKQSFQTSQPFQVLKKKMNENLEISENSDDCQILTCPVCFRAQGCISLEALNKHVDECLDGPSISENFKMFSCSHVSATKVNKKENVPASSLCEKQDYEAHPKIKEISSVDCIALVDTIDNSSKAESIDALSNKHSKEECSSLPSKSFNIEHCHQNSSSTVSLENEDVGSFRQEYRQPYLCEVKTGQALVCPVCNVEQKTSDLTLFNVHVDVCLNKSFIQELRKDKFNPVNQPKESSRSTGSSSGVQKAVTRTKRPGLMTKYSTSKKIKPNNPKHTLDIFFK
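Fluorescent qHTS in 1536-well format: enzyme (10 nM) and compound sat 15 min at room temperature before 50 nM substrate (final) was added. Signal taken at 0 and 10 min; no-enzyme buffer wells were negative controls.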
PI5P4Ka inh: PI5P4K alpha (human) kinase inhibition. PI5P4Kalpha enzyme, ADP-Glo luminescence, 60 min; stronger effect = lower value. AID 652105. max response, %. actives 1.2% (n = 330,000); active = max response of -50% or lower; inconclusive = between -30% and -50%; inactive = -30% or higher; note: value at the top dose of about 77 µM; % is set by controls: 0 for no effect and ±100 for the full control effect
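Compounds were pin-transferred onto PI5P4Kalpha and substrate in HEPES pH 7.4 buffer with EGTA, CHAPS and 5% DMSO. ATP (5 microM final) started the reaction, which ran 60 minutes at room temperature before ADP-Glo detection.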
PI4K2A inh: inhibitors of human PI4K2A. activity change, negative = inhibition, % at 76.9 µM. purified PI4K2A, ADP-Glo luminescence, 1 h; stronger effect = lower value. Q9BTU6. actives 0.13% (n = 420,000). AID 1346378; in the data active = activity change below about -50%; inconclusive = mostly about -30% to -49%;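 note: -100% = wells without enzyme as full effect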
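ADP-Glo luminescence measured ADP generated by PI4K2A enzyme (4 ug/mL before mixing) with 1.2 mM PI substrate (pre-mix) and 300 microM ATP (pre-mix). Tris pH7.5 buffer with MgCl2, Triton X-100; 1 h reaction at ambient temperature.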
Pol eta inh-1: DNA polymerase eta (human) inhibition; Q9Y253; Potency, µM (top dose mostly 114 µM), inactives show at the highest dose activity change, negative = inhibition, actives largely listed as inhibitors; AID 588591; recombinant Pol eta, fluorescent DNA replication assay; actives 1.2% (n = 390,000); note: potency is the fitted concentration of half-maximal effect; % is set by controls: 0 for no effect and ±100 for the full control effect
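Pol eta at 10 nM preincubated with compounds 15 min at room temperature; reaction started with fluorescent substrate (50 nM final) and read kinetically at 0 and 10 min.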
POLI inh: DNA polymerase iota (human) inhibition | actives 1% (n = 390,000) | AID 588590 | Pol iota fluorescent replication assay, 10 min | Potency, µM (top dose mostly 115 µM), without a hit: at the top dose activity, negative = inhibition, most hits filed as inhibitors; note: potency is the fitted concentration of half-maximal effect
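Fluorescent replication assay read twice, at 0 min and 10 min after adding 50 nM (final) substrate. Enzyme (10 nM) and compounds were first incubated 15 min at room temperature; enzyme-free buffer wells were negative controls.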
POLB inh: DNA polymerase beta (human) inhibition; Pol beta primer extension/strand displacement, fluorescence kinetic; Potency, µM (series often up to 114 µM), without a hit: at the top dose activity change, negative = inhibition, actives largely listed as inhibitors; actives 1.3% (n = 340,000); AID 485314; note: potency is the fitted concentration of half-maximal effect; % is set by controls: 0 for no effect and ±100 for the full control effect
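Pol beta (10 nM) was preincubated with compound for 15 min at room temperature. The reaction was then started with 50 nM substrate and read immediately and after a further 10 min at room temperature.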
GALK confirm: galactokinase (human) inhibition, confirmation. shares compounds with Pol eta inh-1. purified GALK, Kinase-Glo ATP depletion luminescence. Potency, µM (doses to about 115 µM), inactives show top-dose activity, negative = inhibition, usual class: inhibitors. actives 70% (n = 150). AID 2015
Redox cycling: redox cycling activity in phenol red-HRP assay. shares compounds with Pol eta inh-1. actives 40% (n = 150). Potency, µM (highest dose often 115 µM), for the others: at the top dose activity change, negative = H2O2 signal, usual class: inhibitors. Phenol red-HRP H2O2 redox cycling, absorbance 600 nm
HEK293 tox: HEK-293 cytotoxicity, GALK inhibitor secondary | shares compounds with Pol eta inh-1 | HEK-293 viability, ATP luminescence (CellTiter-Glo), 24/48 h | Potency, µM (titrated, usually from 46.1 µM), inactives show at the highest dose activity change, negative = cytotoxicity, usual class: inhibitors | actives 10% (n = 170) | AID 2547; note: potency is the fitted concentration of half-maximal effect; % is set by controls: 0 for no effect and ±100 for the full control effect
Pol kappa inh-2: confirmation of human DNA polymerase kappa inhibitors; shares compounds with Pol eta inh-1; purified Pol-kappa, fluorescent strand-displacement substrate; Potency, µM, usual class: inhibitors; actives 76% (n = 920); AID 720501; note: potency is the fitted concentration of half-maximal effect
Pol eta inh-2: Pol eta (human) inhibition, cherry-pick confirmation | shares compounds with Pol eta inh-1 | Pol eta primer extension, TAMRA/BHQ fluorescence, 10 min | Potency, µM, actives largely listed as inhibitors | actives 64% (n = 2,600) | AID 720502; note: potency is the fitted concentration of half-maximal effect
An asterisk follows results filed as active; [ ] = another dose, or the depositor's remark. This is a sample that favours compounds with a hit; in the whole collection about 2.8% have one here. Unless noted, calls come from the whole dose curve; as a rule, active = well fitted curve in the direction sought with a large enough effect; inconclusive = small, poorly fitted or top-dose-only effect, or another doubt; inactive = no such curve, though single readings can be large; an effect the other way counts as inactive or inconclusive.

Screening O=C(/C=C/c1ccco1)Nc1cccc(NC(=O)/C=C/c2ccco2)n1 returned Pol kappa inh-1 -30%, PI5P4Ka inh -58*, PI4K2A inh -8, Pol eta inh-1 20µM*, POLI inh 35µM*, POLB inh 25µM* and Pol eta inh-2 inconclusive.
COc1ccccc1/C=C1\S/C(=N/NC(=O)c2cccc(Br)c2)NC1=O was read as Pol kappa inh-1 -22%, PI5P4Ka inh inconclusive, PI4K2A inh 3, Pol eta inh-1 40µM*, POLI inh 6%, POLB inh -27% and Pol eta inh-2 inconclusive.
Cc1csc(C)[n+]1CCC1CCCCC1 was read as Pol kappa inh-1 -8% and POLI inh 16%.
For COC(=O)c1c(NC(=O)CCCC(=O)O)sc2c1CCC2 the results were Pol kappa inh-1 -31%, PI4K2A inh 4, Pol eta inh-1 inconclusive, POLI inh -24%[58.9 µM], POLB inh 1% and Pol eta inh-2 30*.
O[C@@H](CNC[C@H](O)[C@H]1CCc2cc(F)ccc2O1)[C@@H]1CCc2cc(F)ccc2O1 was read as PI4K2A inh 1.
Screening COc1ccc(Nc2cc3n(c(=O)n2)CCc2cc(OC)c(OC)cc2-3)cc1 returned Pol kappa inh-1 -12%, PI5P4Ka inh -21, PI4K2A inh 6, Pol eta inh-1 -21%, POLI inh 196% and POLB inh -25%.
For CNc1ccc(Br)cc(C(=O)/C=C/c2ccc3c(c2)OCO3)c1=O the results were Pol kappa inh-1 35µM*, PI5P4Ka inh inconclusive, PI4K2A inh -16, Pol eta inh-1 10µM*, POLI inh 3.2µM*, POLB inh 20µM* and Pol eta inh-2 inconclusive.
For COc1cc(Br)c(C(=O)c2nccc3cc(OC)c(OC)cc23)cc1OC the results were Pol kappa inh-1 9%, PI5P4Ka inh -7, PI4K2A inh -52*, Pol eta inh-1 79µM*, POLI inh 1.8µM*, POLB inh -2% and Pol eta inh-2 inconclusive.
Cc1c(C2=CCN(S(=O)(=O)c3ccc(Br)cc3)CC2)c2ccccc2n1CC(=O)N1CCCC1 was read as Pol kappa inh-1 -3%, PI4K2A inh -1, Pol eta inh-1 3%, POLI inh 22% and POLB inh 25%.

Assay outcomes as filed in PubChem.
